# High-throughput results deposited in PubChem BioAssay by National Center for Advancing Translational Sciences (NCATS).
# CBFb-RUNX1 inh: inhibitors of human CBF-beta and RUNX1 interaction; 230,000 tested, under 10 active; AlphaScreen CBFb-His/RUNX1-biotin binding, biochemical; Potency, µM (doses to about 59.8 µM), without a hit: top-dose activity, negative = inhibition, most hits filed as inhibitors; Q01196+Q13951; active = well fitted curve in the direction sought with a large enough effect; inconclusive = small, poorly fitted or top-dose-only effect, or another doubt; inactive = no such curve, though single readings can be large; an effect the other way counts as inactive or inconclusive; also: % of control where 0% means no effect
#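 AlphaScreen proximity signal reports loss of binding between His-tagged CBF-beta and biotin-labelled RUNX1, each at 30 nM. Proteins are pre-associated for 20 minutes, compounds added for 15 minutes, then beads for 90 minutes, all at ambient temperature.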
# ClpP mod: qHTS Assay for Activators of ClpP; AID 651965, 2013; 340,000 tested, 1.9% active; purified B. subtilis ClpP, FRET peptide cleavage, 20 min; Potency, µM (highest dose often 57.5 µM), for the others: at the highest dose activity change, negative = active; active = well fitted falling curve with a large enough effect; inconclusive = small, poorly fitted or top-dose-only effect; inactive = no such curve, though single readings can be large or run the other way; also: potency is read from the fitted curve at half-maximal effect; the source files actives as falling curves though it sought activators and does not explain the sign; nearly all actives have a fitted effect of over 65% in size
#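 Buffer: 100 mM Tris/HCl pH8, 100 mM KCl, 0.05% low protease BSA, 2.5% glycerol, 0.01% Tween-20. ClpP 10 microg/mL final; 20 min RT; delta FRET normalized to ADEP and DMSO controls.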
# Rango complex inh: prevents formation of the Rango-importin beta complex | Q14974 | Rango CFP/YFP FRET sensor + importin beta, 45 min | Potency, µM (series often up to 92.2 µM), inactives show at the highest dose inhibition of complex formation | 340,000 tested, 0.031% active;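 also: potency is read from the fitted curve at half-maximal effect; 0% = DMSO wells and 100% = buffer wells lacking importin beta; nearly all actives have a fitted effect of over 15% in size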
# Target sequence (Q14974 whole entry, looked up): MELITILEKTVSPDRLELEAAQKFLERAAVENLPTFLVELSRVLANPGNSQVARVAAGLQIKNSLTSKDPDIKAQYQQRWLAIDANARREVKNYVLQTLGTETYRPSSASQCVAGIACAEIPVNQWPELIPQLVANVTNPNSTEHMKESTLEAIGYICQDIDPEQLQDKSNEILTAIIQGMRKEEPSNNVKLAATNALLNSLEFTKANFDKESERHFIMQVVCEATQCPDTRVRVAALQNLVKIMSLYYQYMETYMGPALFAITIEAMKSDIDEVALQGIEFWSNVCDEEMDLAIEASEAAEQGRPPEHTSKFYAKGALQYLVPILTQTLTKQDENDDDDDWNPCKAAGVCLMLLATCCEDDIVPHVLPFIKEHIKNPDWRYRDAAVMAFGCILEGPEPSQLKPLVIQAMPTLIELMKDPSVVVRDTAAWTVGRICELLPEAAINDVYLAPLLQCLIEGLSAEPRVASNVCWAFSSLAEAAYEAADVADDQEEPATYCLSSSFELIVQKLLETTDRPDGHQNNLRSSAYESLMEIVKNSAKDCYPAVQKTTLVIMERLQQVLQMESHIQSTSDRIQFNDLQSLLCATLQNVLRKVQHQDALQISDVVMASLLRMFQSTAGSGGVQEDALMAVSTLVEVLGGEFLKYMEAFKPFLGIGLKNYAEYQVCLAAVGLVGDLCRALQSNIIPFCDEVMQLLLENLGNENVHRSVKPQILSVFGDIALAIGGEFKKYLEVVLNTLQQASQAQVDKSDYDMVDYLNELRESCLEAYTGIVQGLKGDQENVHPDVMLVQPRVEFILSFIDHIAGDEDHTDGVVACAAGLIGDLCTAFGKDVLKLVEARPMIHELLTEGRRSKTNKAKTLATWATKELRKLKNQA
#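 Inhibition scored from the CFP 486 nm/YFP 530 nm FRET ratio 45 min after adding 0.125 microM importin beta to 50 nM Rango biosensor preincubated 5 min with compound (room temperature, PBS with DTT, Tween-20, BSA). No-importin wells as positive control.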
# Rango release inh: prevents RanGTP from dissociating the Rango-importin beta complex; O95149+P62826; Biochemical FRET Rango-importin beta, RanGTP-induced dissociation; Potency, µM (highest dose often 46.1 µM), for the others: at the top dose activity change, negative = inhibition; 340,000 tested, 0.071% active; also: potency is read from the fitted curve at half-maximal effect; % of control where 0% means no effect; nearly all actives have a fitted effect of over 45% in size
#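 Two FRET readings bracket the reaction: one 5 min after compound meets Rango–importin beta, another 45 min after RanGTP-RCC1 (0.6 uM Ran, 0.2 uM RCC1, 2 mM GTP) is added. Only the second defines inhibition.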
# MBNL1-CUG inh: inhibitors of human MBNL1 binding to CUG repeat RNA; 280,000 tested, 0.036% active; TR-FRET MBNL1-His/biotin-(CUG)12 binding, 665/545 ratio; AID 2675; Q9NR56; Potency, µM (top dose mostly 57.5 µM), for inactives: top-dose activity change, negative = inhibition, hits mostly inhibitors; active = well fitted inhibition curve with a large enough effect in the signal ratio, with a control signal flat, not every such curve was filed as active; inconclusive = small, poorly fitted or top-dose-only effect, or effect the other way, or a change in a side signal; inactive = no such curve, though single readings can be large or run the other way; the % refers to the signal ratio; also: potency is read from the fitted curve at half-maximal effect; % is scaled to controls: 0 for no effect and ±100 for the full control effect
#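 His-tagged MBNL1 binding to biotinylated (CUG)12 RNA was measured by TR-FRET using terbium anti-His antibody (0.055 ng/ul final) and streptavidin-XL665 (5 nM final). Compounds were titrated 92 nM to 58 uM; 60 min at room temperature.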
# ClpP inh valid: validation of B. subtilis ClpP protease hits (inhibitors); shares compounds with ClpP mod; purified B. subtilis ClpP, FRET-FV substrate cleavage, 20 min; Potency, µM (series often up to 57.5 µM), inactives show top-dose activity change, negative = inhibition, usual class: inhibitors; 470 tested, 40% active; AID 743245; active = well fitted curve in the direction sought with a large enough effect; inconclusive = small, poorly fitted or top-dose-only effect, or another doubt; inactive = no such curve, though single readings can be large; an effect the other way counts as inactive or inconclusive; also: potency is read from the fitted curve at half-maximal effect; % is scaled to controls: 0 for no effect and ±100 for the full control effect; nearly all actives have a fitted effect of over 70% in size
# The depositor's hits bear a star; ? = inconclusive; . = no result given; ! = not active in a repeat; [ ] = remark or other dose. This excerpt belongs to a sample that is enriched for hits. Unless noted, calls follow the shape of the full dose curve.
SMILES,CBFb-RUNX1 inh,ClpP mod,Rango complex inh,Rango release inh,MBNL1-CUG inh,ClpP inh valid
COc1cc2ccccc2cc1C(=O)Nc1ccc(Br)cn1,.,3.5µM*,3%,9%,30%,?
CC(NC(=O)C1CCN(S(=O)(=O)c2ccc(F)cc2)CC1)c1ccccc1 (stereo unspecified),.,?,.,.,.,-1%
O=C(Nc1cccc(Cl)c1)c1nc[nH]c1C(=O)NCc1ccccc1,.,213%,3%,-26%,.,?
CC[C@@H](NS(=O)(=O)c1ccc(C)cc1)C(=O)Oc1ccc2c3c(c(=O)oc2c1)CCC3,2%,92%,-6%,-30%,.,.
COc1ccccc1C(=O)Nc1cc(-c2cccc(Br)c2)nn1-c1ccccc1,.,4µM*,.,.,.,19µM*
O=C(Nc1ccc2ccccc2c1)C(c1ccccc1)n1c(=O)c(-c2cc3ccccc3[nH]2)nc2ccccc21 (stereo unspecified),.,50%,.,.,.,13%
Cc1cccc(N2CCN(C(=O)c3ccc4c(c3)N(Cc3ccccc3)C(=O)c3ccccc3S4(=O)=O)CC2C)c1 (stereo unspecified),.,-2%,.,.,.,.
Oc1c(C(c2ccccc2F)N2CCOCC2)sc2nc(-c3ccco3)nn12 (stereo unspecified),.,3%,.,.,.,.
COc1cccc(CNC(=O)c2ccc(NC(=O)CC3SC(N4CCCC4)=NC3=O)cc2)c1 (stereo unspecified),.,2.8µM*,-1%,-8%,.,0%
CCCCCNC(=O)CCCCn1c(=O)[nH]c2cc(OCC)c(OCC)cc2c1=O,5%,?,3%,9%,9%,.
COc1c(C)cc(C(=O)C2CCCN(S(=O)(=O)N(C)C)C2)cc1C (stereo unspecified),.,2.8µM*,3%,-8%,-13%,-10%
CCCCCCn1c(=O)c(Cc2ccccc2)c(O)c2ccccc21,5%,.,0%,-11%,2%,.
NC(=O)c1ccccc1NC(=O)c1ccc(-c2ccc(Br)cc2)o1,.,187%,.,.,.,17µM*
COCCNC(=O)CSc1nc2cc3c(cc2c(=O)n1CCCCCC(=O)NCCc1ccc(OC)c(OC)c1)OCO3,.,0%,.,.,.,.
CCOC(=O)C1CCCCN1C(=O)c1oc2c(Cl)cc(C)cc2c1C (stereo unspecified),.,53%,-1%,-18%,0%,-1%
COc1ccc(CCNc2cc(C)nc3c(-c4ccc(Cl)cc4)cnn23)cc1OC,?,8.9µM*,3%,-7%,-4%,24µM*
O=[N+]([O-])c1cccc(Cl)c1,6%[21.7 µM],.,.,.,.,.
COc1ccc2cc(C(=O)NC3CCCCC3)c(=O)oc2c1,-1%,2.2µM*,-1%,-4%,3%,22µM*
CCCCCn1cc2c(c1-c1ccc(Cl)cc1)c(=O)n(C)c(=O)n2C,.,10µM*,.,.,.,?
Cc1ccccc1Nc1c(-c2c[nH]c3ccccc23)nc2ccc(Cl)cn12,.,5µM*,.,.,.,-16%
